Dicer processing – inhibitors of Dicer pre-microRNA processing, primary screen, biochemical, cat-ELCCA, chemiluminescence; cat-ELCCA pre-miR-21 Dicer processing; stronger effect = higher value; z-score at 25 µM; hit rate 6% among 47,000; in the data active = z-score above about 3, passing the limit was not always enough;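 also: plate controls were vehicle for no effect and no enzyme for full effect; higher signal means more uncleaved substrate so more Dicer inhibition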
* marks the source's active call; other numbers are inactive results. The entries come from a sample that favours hits as a whole.

SMILES	Dicer processing
COc1ccc2c(c1)c(C(=O)CN(C)C)c(C)n2C	4.71*
COc1cc2c(cc1OC)CN(C(=S)Nc1ccc([N+](=O)[O-])cc1)CC2	5.02
Fc1ccc(Cn2c3ccccc3c3nn4cnnc4nc32)cc1	-0.89
O=C(O)c1cccc2cccc(S(=O)c3ccccc3CO)c12 (stereo unspecified)	-0.98
O=C(O)c1coc2c1/C(=N/N1CCCCC1)CCC2	0.82
CCOC(=O)c1cnc2ccc(OCC)cc2c1Cl	0.45
C(=C\c1ccccc1)/CNCc1cccnc1	-0.42
CCOC(=O)C(Sc1nc2sc3c(c2c(=O)n1C)CCCC3)C(C)=O (stereo unspecified)	-1.56
Cc1ccnc(NC(c2cccc(F)c2)c2ccc3ccc(C)nc3c2O)c1 (stereo unspecified)	6.08*
Cc1nn(-c2ccccc2)c(C)c1-c1ccccc1O	0.59
COc1ccc(NC2=CC(=O)CC(C)(C)C2)c(OC)c1	-1.58
O=S(=O)(c1ccc(Br)s1)N1CCC(C(c2ccccc2)c2ccccc2)CC1	0.14
COc1ccc2cc(C(=O)/C=C/N(C)C)ccc2c1	-0.67
CC(C)(C)C(=O)/C(C#N)=C/c1ccc(C(F)(F)F)cc1	3.16*
Cc1cc2n(n1)C(c1ccc(O)c(O)c1)Nc1ccccc1-2 (stereo unspecified)	6.61*
O=C(C1=C(O)C(=O)N(Cc2cccnc2)C1c1ccccc1)c1cccs1 (stereo unspecified)	-0.29
O=C(CSc1nc2ccccc2nc1N1CCOCC1)NC1CCCC1	2.05
CS(=O)(=O)Nc1ccc2c(c1)OCCO2	-0.44
Cc1c(C(=O)/C=C/N(C)C)sc(=S)n1CCc1ccc(Cl)cc1	3.19*
Cc1ccc(-c2nc3cc(N)ccc3o2)cc1	4.69*
COc1ccc(CC/C(C)=C2/C(=O)Nc3ccccc32)cc1	0.75
Cc1cc(=O)oc(C)c1C(=O)OCC(=O)c1ccc(Br)cc1	4.98*
Cn1c(=O)c2c(nc(-n3ccnc3)n2Cc2ccc(F)cc2)n(C)c1=O	1.42
O=C1CC(Sc2cccs2)C(=O)N1c1ccc(F)cc1 (stereo unspecified)	-6.23
CCC(=O)O/N=C(\N)COc1ccc(Cl)cc1Cl	-0.47
SMILES	Dicer processing
Clc1cc(Cl)c(N/N=C2\CCCc3occc32)c(Cl)c1	1.98
CN1C(=O)CN(C2CCCCC2)C(=O)c2ccccc21	2.52
C=CCN=C1NC(=O)C(CC(=O)Nc2ccc(Cl)cc2)S1 (stereo unspecified)	-0.91
O=c1oc2cc3occ(-c4ccc(Cl)cc4)c3cc2c2ccccc12	0.4
CSCCC(Nc1ncnc2c1oc1ccccc12)C(=O)O (stereo unspecified)	0.26
CCOC(=O)c1sc(N2C(=O)c3oc4ccccc4c(=O)c3C2c2ccc(OCC)cc2)nc1C (stereo unspecified)	0.69
COC(=O)C1=C(C)Nc2c(c(=O)n(C)c(=O)n2C)C1c1ccc(Br)cc1 (stereo unspecified)	3.4*
CC(=O)ONC(=O)c1ccc([N+](=O)[O-])cc1	-0.38
O=C(Nc1nnc(/C=C/c2ccccc2)s1)c1ccc(Br)cc1	1.9
CC1(C)CC(=O)C=C(SCC(=O)Nc2ccc(Cl)cc2)S1	2.14
COC(=O)c1c(NC(=O)COc2ccccc2Br)sc2c1CCCC2	1.38
COc1cc2c(cc1OC)C(c1ccccc1)=NC1(CCCC1)C2	2.74
CCOc1ccccc1Oc1c(C)oc2cc(O)ccc2c1=O	0.76
N[C@@H](Cc1cc(I)c(Oc2cc(I)c(O)c(I)c2)c(I)c1)C(=O)O	4.34*
CCOC(=O)c1ccc(N2C(=O)CS(=O)(=O)CC2=O)cc1	0.51
CCSCCOC(=O)C1=C(C)NC2=C(C(=O)CC(c3ccccc3Cl)C2)C1c1cccc(O)c1 (stereo unspecified)	1.36
COc1ccc(CN2CCN(Cc3ccc4c(c3)OCO4)CC2)c2ccccc12	-0.76
CCCc1nc(N)c(C#N)c(-c2cccs2)c1CC	0.67
Cc1cc(N=C(N)N=C(N)N)ccc1Br	0.97
O=C1c2cccc3cccc(c23)N1Cc1ccc(F)cc1Cl	-0.82
O=c1[nH]nc(SCc2nc3ccccc3s2)n1Cc1ccco1	-2.22
CC[n+]1c(/C=C/c2ccc(N(C)C)cc2)sc2ccccc21	0.65
CCOC(=O)c1ccc(NC(=S)N2CCN3C(=O)c4ccccc4C32c2ccccc2)cc1 (stereo unspecified)	2.9
O=C(CSc1nc2ccccc2nc1N1CCOCC1)Nc1cccc(Br)c1	3.24*
CSc1sc(Br)c2c1/C(=N/OC(=O)c1ccc(Cl)cc1)CC(C)(C)C2	0.2
SMILES	Dicer processing
C=Cc1c(S(C)(=O)=O)sc(C(=O)Oc2ccccc2)c1C	-0.14
S=c1[nH]c2c(Cl)cc(Cl)cc2s1	-0.57
C=CCN1C(=O)C(O)(CC(=O)c2ccccc2OC)c2ccccc21 (stereo unspecified)	1.06
O=S(=O)(O)c1ccc2c(c1)Cc1cc(S(=O)(=O)O)ccc1-2	-0.48
Cc1cccc(C)c1N=Cc1c(O)[nH]c(=O)[nH]c1=O	-0.66
COc1ccc2nc(C)cc(Nc3ccc(Br)cc3)c2c1	5.05*
O=C(Nc1ccc2oc(-c3cccc(Cl)c3)nc2c1)c1ccc([N+](=O)[O-])o1	7.04
